Giardia FBPA inh – qHTS Assay for Inhibitors of Fructose-1,6-bisphosphate Aldolase from Giardia Lamblia; A8B2U2; purified Giardia FBPA; Potency, µM (top dose mostly 59.6 µM), without a hit: at the top dose activity, negative = inhibition, usual class: inhibitors; 0.71% of 290,000 active; AID 2451, 2010; note: potency is the fitted concentration of half-maximal effect; % is set by controls: 0 for no effect and ±100 for the full control effect; nearly all actives have a fitted effect of over 55% in size
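Giardia FBPA (40 nM reagent) was preincubated 10 min at RT with compound (up to 57.5 uM final), then substrate plus GAPDH/TPI/NAD/arsenate coupling system with diaphorase/resazurin was added; resorufin fluorescence (525/598 nm) was read after 20 min.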
TbPYK inhibitor – qHTS of Trypanosoma Brucei Inhibitors. AID 624173, 2012. pyruvate kinase (Trypanosoma brucei), Q57TT1. Potency, µM (highest dose often 76.8 µM), without a hit: at the top dose activity, negative = inhibition, usual class: inhibitors. 0.12% of 410,000 active. TbPYK enzyme, Kinase-Glo Plus ATP luminescence, 45 min; note: potency is the fitted concentration of half-maximal effect; % is set by controls: 0 for no effect and ±100 for the full control effect; nearly all actives have a fitted effect of over 50% in size
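ADP (130 uM final) triggers the TbPYK reaction after compound addition; incubation is 45 min at room temperature. Kinase-Glo Plus is then added and luminescence imaged. Normalized data are fitted to concentration-effect curves.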
CHX counter – Cycloheximide Counterscreen for Small Molecule Inhibitors of Shiga Toxin; 12% of 300,000 active; max response, %; cell reporter, cycloheximide protein synthesis inhibition counterscreen; in the data active = max response mostly above about 13%, no sharp cut-off; inactive = mostly below about 14%; note: read at 38.3 µM for the half of the compounds with a filed dose; 0% is about no effect
Shiga inhibitor – A qHTS for Small Molecule Inhibitors of Shiga Toxin; 9.2% of 290,000 active; Vero cells, Shiga toxin protein synthesis inhibition reporter; inhibition, % at 38.7 µM; in the data active = inhibition mostly above about 28%, no sharp cut-off; inactive = mostly below about 43%; note: 0% is about no effect
LmPK inhibitor – qHTS Assay for Inhibitors of Leishmania Mexicana Pyruvate Kinase (LmPK); Q27686; purified LmPK, Kinase-Glo ATP luminescence, 1 h; Potency, µM (titrated, usually from 57.5 µM), without a hit: at the top dose activity change, negative = inhibition, actives largely listed as inhibitors; 0.37% of 290,000 active; AID 1721, 2009; note: potency is the fitted concentration of half-maximal effect; % is set by controls: 0 for no effect and ±100 for the full control effect
Target sequence (Q27686 whole entry, looked up): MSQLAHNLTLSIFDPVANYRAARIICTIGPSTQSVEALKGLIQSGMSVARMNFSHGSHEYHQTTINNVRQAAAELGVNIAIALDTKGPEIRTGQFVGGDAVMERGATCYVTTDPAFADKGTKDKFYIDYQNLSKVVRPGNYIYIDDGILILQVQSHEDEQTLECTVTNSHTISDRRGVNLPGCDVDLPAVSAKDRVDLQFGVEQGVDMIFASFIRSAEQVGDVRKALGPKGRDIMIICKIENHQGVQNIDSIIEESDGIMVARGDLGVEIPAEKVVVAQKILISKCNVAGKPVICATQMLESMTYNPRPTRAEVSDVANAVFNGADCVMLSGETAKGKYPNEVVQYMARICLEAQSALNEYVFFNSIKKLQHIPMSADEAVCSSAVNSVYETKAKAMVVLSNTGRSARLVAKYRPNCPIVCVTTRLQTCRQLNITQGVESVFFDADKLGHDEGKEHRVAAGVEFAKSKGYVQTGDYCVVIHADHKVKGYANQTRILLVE
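qHTS format; LmPK 0.1 nM; substrates PEP 0.5 mM and ADP 0.1 mM. One-hour room-temperature incubation, then coupled luciferase luminescence; 0.5 nM enzyme wells mark activation.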
RE007 growth inh – qHTS Assay for Inhibitors of the HIV-1 protein Vpr; S. pombe RE007 Vpr strain, BacTiter-Glo ATP luminescence, 24 h; Potency, µM (titrated, usually from 92.2 µM), for the others: at the top dose activity change, negative = less growth, usual class: inhibitors; 0.21% of 360,000 active; active = well fitted falling curve with a large enough effect; inconclusive = small, poorly fitted or top-dose-only effect; inactive = no such curve, though single readings can be large or run the other way; note: potency is the fitted concentration of half-maximal effect; % is set by controls: 0 for no effect and ±100 for the full control effect; nearly all actives have a fitted effect of over 50% in size
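Fission yeast strain RE007, carrying one chromosomally integrated HIV-1 vpr copy, was seeded at OD 0.01 in PMG+AL medium with 23 nL pinned compound. After 24 h at 30 °C and 99% humidity, viability was read by BacTiter-Glo luminescence.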
Numbers without * were called inactive; ? = inconclusive; . = no result given. The sample as a whole holds a higher share of hits than the screen did. Unless noted, calls come from the whole dose curve; as a rule, active = well fitted curve in the direction sought with a large enough effect; inconclusive = small, poorly fitted or top-dose-only effect, or another doubt; inactive = no such curve, though single readings can be large; an effect the other way counts as inactive or inconclusive.

SMILES	Giardia FBPA inh	TbPYK inhibitor	CHX counter	Shiga inhibitor	LmPK inhibitor	RE007 growth inh
O=C(Nc1ccc(Br)cc1F)c1ccc2c(c1)OCCO2	5.8%	-2.1%	21.3*	40.6	-7.5%	-12.4%
CC(=O)c1cc2c(cc1NC(=O)c1ccco1)OCCO2	-5.4%	4.3%	9.9	15.2	-0.4%	7.0%
COc1cccc(-c2nc(N3CCN(C)CC3)c3ccccc3n2)c1O	-0.1%	-1.8%	13.6*	34.2	4.8%	-20.3%
CC(=O)Nc1cc2nn(-c3ccccc3)nc2cc1Cl	-0.1%	-0.6%	26.1*	64.0*	-11.1%	6.5%
N#Cc1nc(-c2ccc(F)cc2)oc1NCCCn1ccnc1	8.5%	.	39.2*	41.8*	-1.1%	.
COc1cc(OC)cc(C(=O)N/N=C(\C)CC(=O)Nc2ccccn2)c1	?	-4.8%	1.6	17.1	14.2%	7.5%
COc1cccc(N=CNc2cccc(OC)c2)c1	.	-1.1%	.	.	.	3.5%
Cc1ccc(O)c(C(=O)CC(=O)c2ccc(Cl)cc2)c1	-10.3%	-1.5%	38.3*	96.4*	5.6%	-10.5%
O=C(N/N=C1\CCCc2oc(C(=O)O)cc21)c1ccccc1	-21.0%	1.1%	43.6*	74.2*	0.0%	-14.8%
COc1ccc(NC(=O)CNC(=O)c2ccco2)cc1	1.6%	-1.7%	50.6*	72.6*	-6.8%	6.7%
CC(C)(C)C(=O)/C=C/Nc1ccccc1O	-19.5%	-4.8%	7.9	31.7	0.8%	?
CCOc1ccc(N=C(/C(C(=O)C(=O)N2CCOCC2)=C(\O)c2ccccc2)c2ccccc2)cc1	-11.6%	-3.2%	53.0*	61.9*	-14.3%	-28.7%
COc1ccc2c(=O)c(-c3ccccc3)coc2c1	10.0%	-9.9%	51.6*	84.2*	?	-2.4%
COc1cc(/C=N/NC(=O)C2COc3ccccc3O2)ccc1O (stereo not drawn)	-0.4%	4.8%	-3.9	19.8	-1.5%	-7.4%
c1ccc2c(CN3CCCCC3)c[nH]c2c1	1.6%	3.2%	3.5	-3.6	0.1%	-12.5%
COc1ccc(Oc2c(Cl)cnn(-c3ccc(C)cc3)c2=O)cc1	3.1%	-2.3%	13.7*	1.9	0.1%	?
[O-][n+]1cccc(CO)c1	.	2.1%	.	.	.	.
c1ccc(-c2ccc(-c3cnc4n3CCCCC4)cc2)cc1	8.6%	-0.8%	22.5*	58.0	12.9%	?
CC(C)(C)NC(=O)C1Cc2ccccc2CN1 (stereo not drawn)	4.4%	-8.5%	-2.0	-15.4	-7.8%	2.3%
CC1=NN(c2ccccc2)C(=O)C1N=Nc1ccccc1 (stereo not drawn)	?	-3.3%	21.2*	108.9*	4.7%	-0.5%
COc1nccnc1NS(=O)(=O)c1ccc(N/C=C2\CCCCC2=O)cc1	-1.3%	-12.2%	-1.2	-3.5	9.8%	-1.5%
COCCNC(=O)CN1C(=O)NC(c2ccccc2)(c2ccccc2)C1=O	-1.7%	4.6%	-2.3	-2.9	-0.3%	5.9%
CC1CCN(C(=O)c2cc3ccccc3cc2O)CC1	.	-3.5%	13.2	21.6	-5.4%	6.4%
Cc1ccc(OCCn2c(C)nc3ccccc32)cc1	11.4%	-2.7%	1.0	.	-0.6%	8.0%
O=C(COC(=O)CCC(=O)c1cccs1)NC1CCCCC1	.	-9.0%	.	.	.	-7.4%
SMILES	Giardia FBPA inh	TbPYK inhibitor	CHX counter	Shiga inhibitor	LmPK inhibitor	RE007 growth inh
COc1ccc(NCc2nnc(-c3ccccc3)o2)cc1	.	2.5%	20.0*	28.0*	-0.4%	-1.6%
Cc1ccc(SCc2nc3ncccn3c2Br)cc1	-9.1%	1.8%	28.5*	37.4	5.1%	11.7%
CCOC(=O)CSc1nc(N)c2c3c(sc2n1)CCCC3	-14.0%	-1.9%	25.1*	51.0	0.8%	5.2%
O=C(CSc1ncnc2c1oc1ccccc12)Nc1ccccc1F	1.5%	1.2%	-0.8	-13.8	7.6%	5.2%
O=C(CCCN1C(=O)/C(=C/c2ccccc2)SC1=S)Nc1cccc(O)c1	-7.0%	-3.6%	12.3	21.2*	-0.2%	-6.1%
CC(C)NCC(O)COc1ccc2c(c1)CCC2 (stereo not drawn)	1.3%	-2.4%	32.5*	110.0*	-0.2%	-25.1%
COCC(=O)Nc1ccc(C(=O)Nc2ccccc2Cl)cc1	1.6%	.	32.5*	92.1*	-9.1%	.
O=C(Cc1ccccc1F)OCC(=O)N1CCc2ccccc21	-1.1%	5.9%	63.8*	97.4*	-1.3%	-5.6%
COc1cc(/C=c2\sc3n(c2=O)C(c2ccccc2)C(c2ccccc2)=NN=3)ccc1O (stereo not drawn)	-15.2%	-0.3%	-3.6	-22.1	-5.7%	14.8%
S=C(NCc1ccccc1)N1CCN(C(=S)NCc2ccccc2)CC1	.	-15.4%	.	.	.	26.0%
CCOc1ccc(N2CC(C(=O)N3CCCc4ccccc43)CC2=O)cc1 (stereo not drawn)	17.6%	-24.9%	31.5*	64.0*	-3.7%	2.1%
O=S(=O)(/N=C(/Nc1ccccn1)c1ccc(Cl)cc1)c1ccc(Cl)cc1	4.2%	-5.1%	48.9*	20.1	2.9%	-1.5%
CC(C)COC(=O)Nc1nnc(SCCOc2ccccc2)s1	5.7%	-0.8%	0.3	5.8	3.3%	-1.8%
O=C(Cc1cccc2ccccc12)Nc1c(F)cccc1F	9.9%	1.9%	18.1*	58.3*	-2.7%	12.6%
C[C@H](CO)N1C[C@H](C)[C@@H](CN(C)S(=O)(=O)c2ccc(F)cc2)Oc2c(NS(=O)(=O)c3ccc(F)cc3)cccc2C1=O	.	0.8%	.	.	.	-7.2%
CC[C@H](C)[C@H](NC(=O)[C@H](Cc1ccc(O)cc1)NC(=O)[C@@H](NC(=O)[C@H](CCCN=C(N)N)NC(=O)[C@@H](N)CC(=O)O)C(C)C)C(=O)N[C@@H](Cc1cnc[nH]1)C(=O)N1CCC[C@H]1C(=O)N[C@@H](Cc1ccccc1)C(=O)N[C@@H](Cc1cnc[nH]1)C(=O)N[C@@H](CC(C)C)C(=O)O	-7.6%	.	1.6	-7.9	.	.
Fc1ccc(-n2c(-c3cc(C4CC4)[nH]n3)n[nH]c2=S)cc1Cl	-18.1%	?	-2.9	17.1	11.2µM*	-6.8%
N[C@@H](CCCC(=O)O)C(=O)O	-0.6%	.	.	.	.	.
CC1(C)O[C@H]2[C@@H](O1)[C@@H](C(=O)Nc1ccccc1C(F)(F)F)O[C@@H]1OC(C)(C)O[C@@H]12	.	2.0%	.	.	.	.
O=C(CN1C(=O)NC2(CCc3ccccc32)C1=O)c1ccc(F)cc1 (stereo not drawn)	.	-6.7%	.	.	.	-3.6%
COc1ccccc1NC(=O)c1c(C)cc(C)nc1SCC(=O)Nc1ccc(C)cc1	.	-2.4%	.	.	.	.
O=C(C1CC1)N1N=C(c2ccc(F)cc2)CC1(O)C(F)(F)F (stereo not drawn)	7.5%	-12.9%	0.1	.	11.7%	-20.1%
CC(=O)/C(N=Nc1ccc(C(=O)O)cc1[N+](=O)[O-])=C(\C)O	-11.0%	-15.8%	-1.7	-2.2	25.1µM*	-24.4%
CC(=O)NC1=NN(C(C)=O)C(c2ccc(C(C)C)cc2)S1 (stereo not drawn)	7.3%	-6.7%	15.6*	5.1	-0.8%	39.3%
CC(C)=CC(=O)Nc1nc2ccc([N+](=O)[O-])cc2s1	-14.0%	-7.2%	44.5*	55.1*	-1.4%	-0.4%
O=C(Cc1ccc(Cl)cc1Cl)OCC(=O)c1ccc[nH]1	-9.7%	0.6%	13.2	58.9	3.2%	-12.9%
CCOC(=O)C1(C)CCN1C(=O)c1cc(OC)ccc1Br (stereo not drawn)	.	-0.5%	.	.	.	-11.3%
